Inconclusive results are not listed. Where a call stands in place of a potency, no number is given. Activity calls are given as the source filed them. The call rests on the fitted dose curve.

Beta-2 adrenergic receptor (Homo sapiens), sequence (P07550 whole entry, looked up): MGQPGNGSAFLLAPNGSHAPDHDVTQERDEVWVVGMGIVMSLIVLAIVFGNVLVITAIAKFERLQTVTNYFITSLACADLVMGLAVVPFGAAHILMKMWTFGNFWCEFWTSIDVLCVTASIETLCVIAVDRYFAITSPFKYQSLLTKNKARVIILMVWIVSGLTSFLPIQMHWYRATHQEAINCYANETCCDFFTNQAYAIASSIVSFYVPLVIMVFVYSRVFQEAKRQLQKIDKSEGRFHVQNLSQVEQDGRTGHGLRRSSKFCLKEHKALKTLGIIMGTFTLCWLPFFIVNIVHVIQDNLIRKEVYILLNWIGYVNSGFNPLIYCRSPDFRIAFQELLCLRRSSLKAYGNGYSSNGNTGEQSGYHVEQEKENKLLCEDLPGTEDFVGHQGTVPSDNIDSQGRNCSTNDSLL

The test deals with Beta-2 adrenergic receptor (Homo sapiens) (UniProt P07550). Kind of test: Adrenergic beta2 receptor (ADRB2) small molecule antagonists, cell-based qHTS assay (AID 1963592). Further: nearly all actives have a fitted effect of over 50% in size. As to conditions: CHO-ADRB2 cells, isoproterenol-stimulated cAMP HTRF ratio, 0.5 h; series mostly up to 92.4 µM. An excerpt:
U.S. Tox21 Program National Center for Advancing Translational Sciences [NCATS] Division of Preclinical Innovation [DPI] U.S. Environmental Protection Agency [EPA] National Institutes of Environmental Health Sciences [NIEHS] National Toxicology Program [NTP] U.S. Food and Drug Administration [FDA] Tox21 Assay Overview: Beta adrenergic receptors (Beta-ARs) belong to the G-protein coupled receptor (GPCR) superfamily, includes three subtypes - beta1, beta2, and beta3. Beta1-AR is the predominant receptor subtype expressed in the heart, and beta2-AR is expressed in the kidney, lung, blood vessel and in the heart, and beta3 is found in the adipocytes. Beta1 and 2 ARs couple to Gs protein and elevate cyclic adenosine mono phosphate (cAMP), which activates protein kinase A and leads to the downstream signaling responsible for the physiological actions. Beta-AR agonists or antagonists are the most prescribed therapeutic agents for heart failure and asthma, and these were one of the first target receptors for the rational drug design. Tox21 10K compound library was screened using the cAMP-Gs dynamic assay (Cisbio Bioassays, Shelton, CT) to identify agonists/antagonists of the Gs-coupled human adrenergic, beta2 receptor (ADRB2) in the CHO-ADRB2 cell line (Codex BioSolutions, Inc. Gaithersburg, MD), which stably over-expresses ADRB2. The principle of cAMP-Gs dynamic assay is based on HTRF technology, which facilitates the fluorescence resonance energy transfer (FRET) between donor Europium cryptate and acceptor d2-labeled cAMP. The cAMP generated within cells competes with the red acceptor, d2-labled cAMP, for binding to the monoclonal anti-cAMP-cryptate (Europium donor). An increase in intracellular cAMP leads to the disruption of FRET signal, and the signal is inversely proportional to the cAMP concentration. Propranolol HCl (Sigma-Aldrich, St. Louis, MO) was used as a positive control in the screening.
Tox21 Assay Protocol Summary: CHO-ADRB2 cells were dispensed at 1,000/well in 4uL assay medium into white/solid 1536-well plates (Greiner Bio-One North America Inc., Monroe, NC) using a Multidrop Combi dispenser (ThermoFisher Scientific, Waltham, MA). The assay plates were incubated at 37C and 5% CO2 for an overnight (18-20hr). Then positive control and test compounds dissolved in DMSO were transferred to the assay plates at 23nL using a Pintool station (Wako, San Diego, CA). Following the compound and positive control transfer, 1uL agonist-stimulation mix containing 1nM Isoproterenol HCl, 100uM IBMX and 25uM Ro-20-1724 was added to each well of the assay plates using BioRAPTR Flying Reagent Dispenser (FRD, Beckman Coulter, Brea, CA). The assay plates were incubated at room temperature for 0.5hr. Then 2.5ul each d2-labled cAMP and anti-cAMP-cryptate solutions were added separately to each well of the assay plates using an FRD and the assay plates were incubated at room temperature for 1hr. The fluorescence signal was measured at two different wavelengths (665nm and 615nm) using an Envision plate reader (Perkin Elmer, Shelton, CT). Data were expressed as the ratio of 665 nm/615 nm.
`C=C(C)C1CCC(C)CC1O` (stereo not given): the Potency result was “inactive”.

Turning to `NCCCCCC(=O)O`, the Potency entry was “inactive”.

`CC(C)Cc1nccs1`: the Potency entry was “inactive”.

Take `Oc1ccc(C(O)CNCCCCCCNCC(O)c2ccc(O)c(O)c2)cc1O` (stereo not given): the Potency result is “inactive”.

`COc1cc(C)ccc1O`: the Potency result is “inactive”.

For `CC(=O)[C@@]1(O)CC[C@H]2[C@@H]3C[C@H](C)C4=CC(=O)CC[C@]4(C)[C@H]3CC[C@@]21C`, the Potency entry was “inactive”.

As to `Cc1ccnc(NS(=O)(=O)c2ccc(N)cc2)n1`, the Potency result was “inactive”.

With `CC1=CC(O)CC(C)(C)C1` (stereo not given), the Potency result is “inactive”.

As to `C=CC(=O)OCCOC(=O)CCC(=O)O`, the Potency result was “inactive”.

As to `COC(=O)C(c1ccccc1Cl)N1CCc2sccc2C1` (stereo not given), the Potency result is “inactive”.

Consider `O=c1[nH]c(=O)n([C@H]2C[C@H](O)[C@@H](CO)O2)cc1I`, for which the Potency result was “inactive”.

Regarding `CC/C=C\CCOC(=O)c1ccccc1`, the Potency result is “inactive”.

Consider `CCN(CC)CCNC(=O)c1cc(Cl)c(N)cc1OC`, for which the Potency result was “inactive”.

In the case of `CC(C)SCc1ccco1`, the Potency result is “inactive”.

Regarding `Cc1cc(CC(=O)O)c(C)n1-c1ccc(Cl)cc1`, the Potency result is “inactive”.

Take `Nc1ccc(C(=O)OCCCOC(=O)c2ccc(N)cc2)cc1`: the Potency entry is “inactive”.

Turning to `CC(C)=CCCC(C)C=O` (stereo not given), the Potency entry was “inactive”.

`O=P(O)(O)Oc1ccccc1`: the Potency result is “inactive”.

Regarding `CCOC(=O)C1=NN(c2ccc(Cl)cc2Cl)C(C)(C(=O)OCC)C1` (stereo not given), the Potency entry was “inactive”.

Take `OCCCCCCO`: the Potency entry was “inactive”.

`CCOC(=O)CC(=O)c1cc(F)c(Cl)nc1Cl`: the Potency entry was “inactive”.

`Cc1c(C)c2c(c(C)c1OC(=O)CCC(=O)O)CC[C@@](C)(CCC[C@H](C)CCC[C@H](C)CCCC(C)C)O2`: the Potency entry is “inactive”.

Regarding `CC(C)NNC(=O)c1ccncc1`, the Potency result was “inactive”.

On to `O=C1OC(=O)c2cc([N+](=O)[O-])ccc21`, for which the Potency entry was “inactive”.

As to `CC(C)(C)NSc1nc2ccccc2s1`, the Potency entry is “inactive”.

`Cc1nc2ccccc2n1Cc1ccc(Cl)cc1`: the Potency entry was “inactive”.

On to `Oc1cccc(O)c1O`, for which the Potency entry was “inactive”.

On to `O=C(C1CCCCC1)N1CC(=O)N2CCCc3ccccc3C2C1` (stereo not given), for which the Potency result is “inactive”.

`C/C=C/C(=O)CC`: the activity change, negative = inhibition was 3.38% [at 19 µM] (inactive).

In the case of `CCN(CC)CC(=O)Nc1c(C)cccc1C(=O)OC`, the Potency entry was “inactive”.

In the case of `CCN(CC)CCOc1ccccc1C(=O)CCc1ccccc1`, the Potency entry is “inactive”.

In the case of `OCCSc1ccccc1`, the Potency entry is “inactive”.

For `Cc1ccc(N)nc1`, the Potency entry was “inactive”.

Take `CC/C=C\CCOC(=O)c1ccccc1O`: the Potency result was “inactive”.

As for `CC(C)OCC1CO1` (stereo not given), the Potency entry is “inactive”.

For `CCCCN(CCCC)C(=O)N(CCCC)CCCC`, the Potency result is “inactive”.

With `CSc1cnc(C)cn1`, the Potency entry was “inactive”.

Take `CCOC(=O)CC`: the Potency entry is “inactive”.

Regarding `O=C1CCCc2c(O)cccc21`, the Potency result is “inactive”.

For the compound `CCN(CC)CCNC(=O)COc1ccc(Cl)cc1`, the Potency entry was “inactive”.
